Measurements taken from ChEMBL document CHEMBL4513216, “Probing the Open Global Health Chemical Diversity Library for Multistage-Active Starting Points for Next-Generation Antimalarials” (ACS Infect Dis, 2020).
In all, about 69,000 compounds went through this assay and about 8,600 (12%) showed an effect of 50% or more. The sample as a whole holds a higher share of strong results than the screen did.

system: Plasmodium berghei; assay: Screen against P. berghei liver stage (PbLuc), transformed with Luciferase, at 10uM; assay type: functional, HepG2; settings: tested at 10 uM

Compared with COCCN1CCn2c(CN(C)C(C)C)cnc2C1, COCC1CC2(CCN(Cc3cnn(C)c3)CC2)CN1C(C)C (stereo not given) is higher in INHIBITION: -8.28% for the first, 37.5% for the second.

Compared with CNC(=O)[C@@H]1[C@@H](c2ccccc2)CN2CCN(Cc3ccco3)C[C@H]12, CNC(=O)[C@@H]1[C@H]2CN(Cc3ccoc3)CCN2C[C@H]1c1ccccc1 is lower in INHIBITION: 57% for the first, 9.36% for the second.

First: CNC(=O)[C@@H]1[C@@H](c2ccccc2)CN2CCN(Cc3cccs3)C[C@H]12
Second: CC(=O)N1CC(=O)N(c2ccccc2)CC12CCN(Cc1cccs1)C2 (stereo not given)
The INHIBITION of the first is higher: 41.1% for the first, 6.38% for the second.

Going from Cn1cc(N2CC3(CCN(Cc4cccnc4)CC3)OCC2=O)cn1 to CN(C)C(=O)CC1CC2(CCN(Cc3ccoc3)CC2)c2ccccc21 (stereo not given), the INHIBITION falls from 22.9% to -6.23%.

First: Cc1nc(C)n(C2CCCN(C(=O)c3ccc4nccn4c3)C2)n1 (stereo not given)
Second: Cc1ncc(C(=O)N2CCCC(Cc3nccs3)C2)cn1 (stereo not given)
The INHIBITION of the first is lower: 20.8% for the first, 29.3% for the second.

Going from Cc1ccc(N2CC[C@]3(O)CCN(CCN4CCCC4=O)C[C@@H]3C2)nn1 to O=C1CCCN1CCN1CC[C@@]2(O)CCN(c3ncccn3)C[C@H]2C1, the INHIBITION rises from -2.25% to 51.2%.

Going from CSCCCN1CC[C@@]2(O)CCN(c3ncccn3)C[C@H]2C1 to CNC(=O)[C@@]12CCCN(c3ncccn3)[C@@H]1CN(C)C2, the INHIBITION falls from 38.3% to -17.4%.

First: CCc1nnc2n1CCN(C(=O)c1cc3ccccc3[nH]1)C2
Second: CCc1nnc2n1CCN(C(=O)c1ccc(C)c(S(N)(=O)=O)c1)C2
The INHIBITION of the first is lower: 18.2% for the first, 36.8% for the second.

First: Cc1cc(N2CCc3c(ncn3C)C2)n2nc(C(F)(F)F)nc2n1
Second: Cc1cc(N2CCc3cnc(C)nc3C2)n2nc(C(F)(F)F)nc2n1
The INHIBITION of the first is higher: 20% for the first, 10.6% for the second.

First: Cc1cc(N2CCc3cncnc3C2)n2nc(C(F)(F)F)nc2n1
Second: CC(=O)N1CCc2nc(C3CCN(c4ncccn4)C3)ncc2C1 (stereo not given)
The INHIBITION of the first is higher: 50.8% for the first, -0.902% for the second.

Compared with Cc1nc(C)n(Cc2cccc(NC3CCN(C)C3=O)c2)n1 (stereo not given), CC(C)SCc1cccc(NC2CCN(C)C2=O)c1 (stereo not given) is higher in INHIBITION: -41.6% for the first, -13.9% for the second.

Going from CCSCc1cccc(NC2CCN(C)C2=O)c1 (stereo not given) to COc1cccc(CC(=O)NCc2cnc(C)nc2C2CCCN2C)c1 (stereo not given), the INHIBITION falls from 52.5% to 36.7%.

Going from CN1CCCC(CCC(=O)N2CCc3c(nc(CC4CC4)[nH]c3=O)C2)C1 (stereo not given) to Nc1nc2c(c(N3CCCC(CN4CCCC4=O)C3)n1)CCNCC2 (stereo not given), the INHIBITION falls from 49.3% to 48.5%.

Compared with CCO[C@H]1C[C@@H](O)C12CCN(C(=O)CN1CCCCCC1=O)CC2, CCO[C@H]1C[C@@H](O)C12CCN(C(=O)CCN1CCCC1=O)CC2 is lower in INHIBITION: 24.3% for the first, 14.5% for the second.

Going from CCO[C@H]1C[C@@H](O)C12CCN(C(=O)CC(F)(F)F)CC2 to CCOCCn1nc(C)cc1C(=O)N1CCC2(CC1)[C@H](O)C[C@@H]2OCC, the INHIBITION falls from 90.2% to 9.63%.

Going from CCO[C@H]1C[C@@H](O)C12CCN(C1CCN(c3ccccc3C)CC1)CC2 to CCO[C@H]1C[C@@H](O)C12CCN(C1CCN(c3ccccc3)CC1)CC2, the INHIBITION falls from 69.4% to 25.8%.

First: CCO[C@H]1C[C@@H](O)C12CCN(C1Cc3ccccc3C1)CC2
Second: NCCO[C@H]1C[C@@H](O)C12CCN(C1Cc3ccccc3C1)CC2
The INHIBITION of the first is higher: 50.3% for the first, 43% for the second.

Going from CCO[C@H]1C[C@@H](O)C12CCN(S(=O)(=O)c1ccccc1OC)CC2 to COCC1CC2(CCN(C(=O)c3cnc4ccccc4c3)CC2)CO1 (stereo not given), the INHIBITION falls from 46.4% to 42.1%.

Going from CCN(CC)c1ncc2c(O)nc(C3CCNCC3)cc2n1 to Cc1nc2c(c(N3CCCC(OCc4ccccn4)C3)n1)CCNCC2 (stereo not given), the INHIBITION rises from 6.26% to 73%.

First: CCN(C)c1ncnc2c1CCN(C(=O)COC)CC2
Second: COCC(=O)N1CCCC2(CCN(Cc3cccc(C)n3)C2=O)C1 (stereo not given)
The INHIBITION of the first is lower: -12.1% for the first, 43.9% for the second.

First: COC(=O)[C@H](C)NC(=O)COc1nn(C)c2nc(C)cc(C)c12
Second: CCCNC(=O)C(C)n1nc(-c2ccc(C)o2)cc(N)c1=O (stereo not given)
The INHIBITION of the first is lower: -10.2% for the first, 31.6% for the second.

Going from Cc1cc2nc(SCC(=O)N3CCCC3)n(Cc3ccco3)c(O)c-2n1 to CN(C)C(=O)CC1CC2(CCN(Cc3ccco3)CC2)c2ccccc21 (stereo not given), the INHIBITION rises from 34.2% to 75%.

Going from CCS(=O)(=O)N(C)CCCNC(=O)c1cc(Cl)cc2cccnc12 to COc1ncccc1CNC(=O)c1cc(Cl)ccn1, the INHIBITION falls from 37.9% to -22.8%.

Compared with CCc1cc(CNC(=O)C2CCCN(C(=O)NCC(C)C)C2)[nH]n1 (stereo not given), CCn1c(CC2CCN(C(=O)c3cc(CC(C)C)on3)CC2)n[nH]c1=O is higher in INHIBITION: 22.5% for the first, 51.7% for the second.

First: CN(Cc1ccccc1)c1cnn(CC2CCCCO2)c(=O)c1 (stereo not given)
Second: Cn1cc(C2CCCN2Cc2csc(-c3ccccc3)n2)cn1 (stereo not given)
The INHIBITION of the first is higher: 28.2% for the first, -38.2% for the second.

Going from COC(=O)c1ccc(CN(C)C(=O)c2cnsn2)cc1 to Cc1ccc(CN(C)C(=O)c2cnsn2)cc1, the INHIBITION rises from 64.1% to 65.2%.

First: CN(Cc1cccc(OC(F)(F)F)c1)C(=O)c1ccncc1F
Second: CN(Cc1cccc(OC(F)(F)F)c1)C(=O)c1cnsn1
The INHIBITION of the first is lower: 39.4% for the first, 68.6% for the second.

Compared with CN(Cc1cccc(OC(F)(F)F)c1)C(=O)Cc1ccon1, COC(=O)c1cccc(C(=O)N(C)Cc2ccsc2)c1 is lower in INHIBITION: 19.5% for the first, 13.8% for the second.

First: Cc1ccc(CN(C)C(=O)CN2CCCC2c2cnn(C)c2)cc1 (stereo not given)
Second: CC(=O)N(C)c1nc(CN2CCCC2c2cnn(C)c2)cs1 (stereo not given)
The INHIBITION of the first is lower: -1.79% for the first, 50.3% for the second.

Compared with COC(=O)c1cccc(C(=O)N(C)Cc2cccc(O)c2)c1, Cc1ccc(CN(C)C(=O)c2scnc2C)cc1 is lower in INHIBITION: 7.44% for the first, -11.19% for the second.

Compared with Cc1nn(C)c2cn(CC(=O)N3CCN(c4ccccn4)CC3)nc12, Cc1nn(C)c2ncnc(N3CCCC(OCc4ccccn4)C3)c12 (stereo not given) is lower in INHIBITION: 30% for the first, -46.6% for the second.

First: CC(c1ccco1)N(C(=O)Cn1nc2n(c1=O)CCCCC2)C1CC1 (stereo not given)
Second: O=C(NCc1cnc2n1CCN(Cc1nccs1)CC2)C1CCC1
The INHIBITION of the first is lower: 5.94% for the first, 30.3% for the second.

First: Cc1ncc(C(=O)NCCNc2ncccc2C#N)s1
Second: N#Cc1cc(F)ccc1Cn1cnc(C2CCC2)cc1=O
The INHIBITION of the first is lower: -0.113% for the first, 26.6% for the second.

Compared with O=C(Cn1ccnc1)N(CCO)CCSc1ccc(Cl)cc1, CC(C)OCCCNC(=O)CS(=O)(=O)Cc1ccc(Cl)cc1 is higher in INHIBITION: 9.41% for the first, 9.64% for the second.

Compared with N#Cc1cc(Cn2cnc(C3CCC3)cc2=O)ccc1F, N#Cc1ccc(F)cc1Cn1cnc(C2CCC2)cc1=O is lower in INHIBITION: 74.3% for the first, -22.3% for the second.

Compared with CCc1nnc2n1CCN(Cc1cc(Cl)c3c(c1)OCCO3)C2, CCc1nnc2n1CCN(CC(O)c1ccc3c(c1)OCCO3)C2 (stereo not given) is higher in INHIBITION: 10.235% for the first, 22.333% for the second.

First: Cc1noc(CCCC(=O)N2CCCCC2CNS(C)(=O)=O)n1 (stereo not given)
Second: CS(=O)(=O)N1C[C@H]2N(c3ncccn3)CCC[C@@]2(C(=O)NCC2CC2)C1
The INHIBITION of the first is higher: 49.7% for the first, 35.8% for the second.

First: CNC(=O)CC1CC2(CCN(Cc3nccs3)CC2)c2ccccc21 (stereo not given)
Second: CN(C)C(=O)CC1CC2(CCN(Cc3cccs3)CC2)c2ccccc21 (stereo not given)
The INHIBITION of the first is lower: -0.113% for the first, 45.2% for the second.

Compared with CN(C)C(=O)NC1COC2(CCN(Cc3ccco3)CC2)C1 (stereo not given), CN(C)C(=O)CC1CC2(CCN(Cc3ccsc3)CC2)c2ccccc21 (stereo not given) is higher in INHIBITION: 27.6% for the first, 64.2% for the second.

Going from CC(=O)N1CCC(N2CCC(c3nc(C)cc(C)n3)C2)CC1 (stereo not given) to CCn1c(CC2CCN(C(=O)c3cc(C(C)C)n[nH]3)CC2)n[nH]c1=O, the INHIBITION rises from 24.8% to 41.5%.

Compared with Cc1cncnc1C1CCN(CC(N)=O)CC1, CCN1C[C@H]2N(c3ncccn3)CCC[C@@]2(C(=O)NCC2CC2)C1 is higher in INHIBITION: -16.9% for the first, 19.5% for the second.

Compared with CN1C[C@H]2N(c3ncccn3)CCC[C@@]2(C(=O)NCC2CC2)C1, CNC(=O)N1C[C@H]2N(c3ncccn3)CCC[C@@]2(C(=O)NCC2CC2)C1 is lower in INHIBITION: 67.5% for the first, 17.7% for the second.

First: CC(C)CN1C[C@H]2N(c3ncccn3)CCC[C@@]2(C(=O)NCC2CC2)C1
Second: CCn1c(C2CCN(C(=O)c3cc(CC(C)C)on3)CC2)nn(C)c1=O
The INHIBITION of the first is higher: 56.6% for the first, 21.8% for the second.

First: O=C(O)c1ccc(C2CCCN(C(=O)c3ccc[nH]3)C2)cc1 (stereo not given)
Second: O=C(Cc1n[nH]c2ccccc12)N1CCC(Nc2cccnn2)CC1
The INHIBITION of the first is lower: 36.8% for the first, 49.3% for the second.

First: Cn1cc(C2CCCN2Cc2csc(C3CCCC3)n2)cn1 (stereo not given)
Second: CC(C)c1nc(CN2CCCC2c2cnn(C)c2)cs1 (stereo not given)
The INHIBITION of the first is higher: 42% for the first, 19.4% for the second.

Compared with CC(=O)Nc1nc(CN2CCCC2c2cnn(C)c2)cs1 (stereo not given), Cn1cc(C2CCCN2Cc2csc(C(C)(C)C)n2)cn1 (stereo not given) is higher in INHIBITION: 34.9% for the first, 55.9% for the second.

Compared with Cc1cnn(CC2CN(Cc3nc(-c4ccsc4)no3)CCO2)c1 (stereo not given), Cc1nc(N2CCCC(OCc3ccccn3)C2)c2c(C)noc2n1 (stereo not given) is lower in INHIBITION: 49.75% for the first, -4.21% for the second.

Compared with CC1(C(=O)N2CCN(c3cnccn3)CC2)CNCCO1 (stereo not given), c1ccc(CN2CCc3ncnc(N4CCCC4)c3CC2)nc1 is higher in INHIBITION: 36.5% for the first, 46.7% for the second.

First: COc1cc2cc3c(nc2cc1OC)OCCN(CC1CC1)C3
Second: Nc1nc2c(c(N3CCCC(OCc4ccccn4)C3)n1)CCNCC2 (stereo not given)
The INHIBITION of the first is lower: -7.66% for the first, 59.4% for the second.

Compared with NCC1CCCN(c2nc(-c3ccccc3)nc3c2CCNCC3)C1 (stereo not given), Nc1nc2c(c(N3CCCC3)n1)CCN(Cc1ccccn1)CC2 is higher in INHIBITION: 19.5% for the first, 41.5% for the second.

First: Nc1nc2c(c(N3CCSCC3)n1)CCN(Cc1ccccn1)CC2
Second: Cc1cnc(CN2CCCC2c2noc(C(C)C)n2)cn1 (stereo not given)
The INHIBITION of the first is higher: 66.5% for the first, 9.54% for the second.

Going from Cc1ccc(CN2CCOC3(COCCN(C(C)C)C3)C2)o1 (stereo not given) to CCCS(=O)(=O)CCN1CCN(C(C#N)c2ccccc2)CC1 (stereo not given), the INHIBITION falls from 43% to -4.93%.

COCCOCC(=O)Nc1ccc(C)cc1Br showed an INHIBITION of -5.51%.
